# Test results published in PubChem BioAssay (NCI).
# Compounds without any hit were thinned out: in the full panel of roughly 79,000, 15% have a hit. Values without a mark were called inactive. Active and inactive are the calls of the source. Rule as the data show it: active = growth inhibition above about 70%; inactive = the rest. Where a SMILES comes first, the peptide text is derived from it. The star is where a group is joined. Cbz = O=C(OCc1ccccc1)*
# Assays:
# [1] = NCI Yeast Anticancer Drug Screen. Data for the rad50 strain (AID 155);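 also: 0% = growth of vehicle-only cultures of the same strain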; conditions: S. cerevisiae rad50 strain growth inhibition; at 50.0 µM; active compounds read high
# How it was run: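 Inhibition values express reduced yeast growth in compound-treated cultures relative to vehicle-treated controls.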
# [2] = NCI Yeast Anticancer Drug Screen. Data for the mec2-1 strain (AID 157); conditions: S. cerevisiae mec2-1 strain, at 50.0 µM, active compounds read high
# How it was run: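 Test agents were screened against the mec2-1 yeast strain, with defined DNA repair or cell cycle alteration. Growth was scored as inhibition against vehicle-only controls.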
# [3] = NCI Yeast Anticancer Drug Screen. Data for the sgs1 mgt1 strain (AID 161);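 also: 0% = growth of cultures given vehicle only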; conditions: S. cerevisiae sgs1 mgt1 strain, at 50.0 µM, active compounds read high
# How it was run: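 Read-out: growth inhibition vs vehicle controls. Cells: mutant yeast strain deficient in DNA damage repair.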
# [4] = NCI Yeast Anticancer Drug Screen. Data for the cln2 rad14 strain (AID 165);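 also: 0% = growth equal to vehicle treated cultures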; conditions: S. cerevisiae cln2 rad14 strain, at 50.0 µM, active compounds read high
# How it was run: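 Growth of compound-exposed yeast (cln2 rad14 genotype) measured and expressed as inhibition relative to vehicle.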
# [5] = NCI Yeast Anticancer Drug Screen. Data for the bub3 strain (AID 167); conditions: S. cerevisiae bub3 mutant strain, at 50.0 µM, active compounds read high
# How it was run: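 Steps: expose the mutant yeast strain to compound; grow alongside vehicle-treated cultures; measure growth; express inhibition against the vehicle cultures.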
# [6] = NCI Yeast Anticancer Drug Screen. Data for the mlh1 rad18 strain (AID 175); conditions: S. cerevisiae mlh1 rad18 strain growth inhibition; at 50.0 µM; active compounds read high
# How it was run: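 In this whole-cell yeast screen, a strain with altered DNA damage repair is challenged with compound, and its growth is measured against matched vehicle-treated controls.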
SMILES,growth inhibition [1],growth inhibition [2],growth inhibition [3],growth inhibition [4],growth inhibition [5],growth inhibition [6]
CC(=O)C1C(=O)C(=O)N(Cc2ccccc2)C1=O (configuration not stated),-20.4%,-13.8%,-27.4%,-19.3%,-7.4%,-19.6%
CC(=O)C(C(C)=O)C(C(C)=O)C(C)=O.[Cu],-26.8%,-11.3%,-21.1%,-10.4%,-18.4%,-22.1%
O=C(NC(Cc1ccccc1)C(=O)N1CCCC1C(=O)O)OCc1ccccc1 (stereo not drawn) (Cbz-Phe-Pro-OH; configuration not given here),7.75%,2.55%,-7.05%,-13.9%,-1.75%,5.05%
CCC(C)Nc1ncnc2c1cnn2C (configuration not stated),-14.2%,-27.9%,-16.8%,-32.5%,-25.4%,-10.9%
OC(Cc1cccc(=S)[nH]1)(c1ccccc1)c1ccccc1,-7.35%,-7.25%,-9.25%,-37.9%,-1.8%,-26.3%
Cc1ccc(S(=O)(=O)N(CCO)CC(C)O)cc1 (configuration not stated),-15.9%,-24.1%,-23.2%,-13%,-24.1%,-26.8%
CCSc1ncnc2nc[nH]c12,9%,-8.8%,4.4%,-18.4%,-9.55%,8.4%
Cn1ncc(=O)[nH]c1=O,-15.2%,-5.2%,-23.4%,10.1%,-9.85%,-10.3%
CC(C)(C)OC(=O)CNC(=O)C(CSC(c1ccccc1)c1ccccc1)NC(=O)CNC(=O)C(CCCCNC(=O)OCc1ccccc1)NC(=O)CNC(=O)C(CSC(c1ccccc1)(c1ccccc1)c1ccccc1)NC(=O)OCc1ccccc1 (configuration not stated),34.8%,14.7%,8.5%,3.8%,19.3%,-4.2%
CC(C)CNC(=O)O,5.15%,-7.1%,-7.5%,-6.15%,-10.8%,-4.75%
CN(C)Cc1ccccc1COC(=O)c1ccc([N+](=O)[O-])cc1Cl,-8.9%,-12.6%,10.8%,-29.1%,3.65%,-34.1%
CCc1cccc(C(C)C)c1NC(=O)C(=O)C(Cc1nc2ccccc2[nH]c1=O)C(=O)OC (configuration not stated),37.8%,8.6%,3.85%,-57.9%,2.4%,15.4%
CC(=O)OC1CCC2(C)C(CCC34OC23CCC2(C)C(C(C)CCCC(C)C)CCC24C)C1(C)C (configuration not stated),45.4%,16.4%,39.5%,1%,-1%,28.4%
C=C(Cl)/C(=C\Cl)CCC(Cl)C(C)C (configuration not stated) (tested in a mixture with another compound),68.5%,78% (active),91% (active),72% (active),90.8% (active),89.3% (active)
CNc1cc(S(=O)(=O)O)ccc1C,1.45%,-4.45%,-2.6%,3.9%,10.6%,-5.05%
Cc1cc(=O)[nH]c(=O)n1CCCN(C)CCCn1c(C)cc(=O)[nH]c1=O,2.2%,-2.35%,8.85%,-0.9%,-28.6%,-3.95%
C=COC(=O)C=C,-3.1%,9.15%,-3.2%,-0.2%,13.9%,-9.15%
N#Cc1ccc(Br)cc1,7.95%,-3.45%,16.6%,-19.9%,-6.2%,18.1%
S=C(NNC(=S)Nc1ccccc1)Nc1ccccc1,-16.9%,1.7%,6.9%,-1.15%,-5.4%,-2.2%
Cc1cc(C)c(NS(=O)c2cccc(C(F)(F)F)c2)c(C)c1 (configuration not stated),-47.1%,-26.5%,-61%,-9.75%,-31.4%,-43%
O=C(O)c1cccc(S(=O)(=O)NN2C(=O)CSC2c2ccccc2Cl)c1 (configuration not stated),28.5%,-3.95%,2.85%,5.9%,12.7%,28.7%

SMILES,growth inhibition [1],growth inhibition [2],growth inhibition [3],growth inhibition [4],growth inhibition [5],growth inhibition [6]
CCC(=O)N1CCN(C(=O)CC)c2ccccc21,-3%,-5.8%,-0.25%,-5.25%,0.75%,6.65%
Cc1cccc(N/N=C2\CCSc3ccccc32)c1,17.9%,8.45%,3.35%,5.95%,3.75%,4%
O=C1NC(=O)C(c2ccc3c(c2)OCO3)N1 (configuration not stated),-3.25%,-10.6%,-6%,-30.9%,-23.3%,7.05%
Nc1ncnc2c1cnn2Cc1ccccc1,4.9%,-7.3%,4.65%,-3.75%,21.2%,2.35%
O=c1cnn2c(n1)sc1ccc3ccccc3c12,-11.8%,-0.9%,-15.4%,0.65%,26.5%,40.4%
Cc1ccc(F)c2[nH]c(-c3ccccc3)cc(=O)c12,14.9%,3.45%,-1.2%,-5.95%,8%,12%
CCC1SC(N)=NC1=O (configuration not stated),16.1%,9.65%,24.7%,20.4%,10.2%,5.55%
CNC(=O)c1ccccc1O,21.2%,8.55%,5.65%,11.3%,5.15%,2.35%
OCCN(CCO)c1ncnc2c1ncn2CCc1ccccc1,13.6%,-0.25%,16.2%,-16%,4.1%,-2.25%
C=C1CC[N+]2(CCCCCC)CCCC12 (configuration not stated),2.5%,27.4%,11.3%,-1.4%,25.4%,21.6%
CC1CC(=O)c2cc3oc(=O)n(C)c3cc21 (configuration not stated),-3.4%,-4.15%,-6.2%,-20.5%,19.2%,-0.45%
Nc1nc2c(=O)[nH]c(=O)[nH]c2n1C1OC(CO)C(O)C1O (configuration not stated),4.7%,-3.9%,0.35%,4.9%,14.2%,-6.1%
CCCCCCCCS(N)(=O)=O,0.8%,-15.2%,-4.1%,-11.4%,-2.55%,-8.95%
CCC1(C(=O)OC)CCc2c(OC)ccc(OC)c2C1=O (configuration not stated),-8.65%,-9.35%,0.1%,3.25%,-12.9%,-46.8%
COc1cc(OC)c(N=Nc2c(N)nc(N)[nH]c2=O)cc1Cl,4.95%,14.6%,7.5%,-12.1%,8.3%,-1.4%
CCCCN(CCCC)CC(O)c1cc(-c2ccccc2)nc2c(O)cccc12 (configuration not stated),-28.6%,22.4%,-18.2%,-14.4%,3.6%,-12.2%
COc1ccc(/C=C(\C)C=C(C#N)C#N)cc1,45.5%,39.8%,52%,38%,45.1%,59.7%
O=C(ON(Cc1ccccc1)Cc1ccccc1)c1ccccc1,-7.8%,1.95%,20.4%,-14.8%,28.1%,10.8%
Cc1nn(-c2nc(-c3ccc(Br)cc3)cs2)c(C)c1C,12.9%,-4.9%,-9.95%,9.6%,5.65%,3.45%
O=C(CCl)Oc1cccc([N+](=O)[O-])c1,0.6%,-11.2%,-7.05%,-8.45%,-17.5%,-20.4%
Cc1c(-c2ccccc2)c(-c2ccccc2)c(C)c(-c2ccc3c(c2)CCCC3)c1-c1ccccc1,-15%,-3.35%,-33.2%,1.75%,22.2%,-16.7%
